The supplement of paper PMC10849652
Of roughly 8,800 targets only a part is listed; those with a hit were picked by preference. About 0.5% of all pairs of compound and target were hits.

How the values were obtained:
Assay in all cases: log2 fold change, soluble protein after heating vs DMSO (PISA); higher = thermal stabilisation; K562 lysate, 10 uM; active = over 0.2 and 3.5 SD of the protein, either way, in both replicates (recomputed)
vemurafenib = compound: CCCS(=O)(=O)Nc1ccc(F)c(C(=O)c2c[nH]c3ncc(-c4ccc(Cl)cc4)cc23)c1F [vemurafenib]
Procedure, shortened: (§1)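 Soluble protein was defined as the supernatant remaining after 21,000xg for 90 min, following pooling of heated aliquots and adjustment to 0.5% NP-40 at 4°C. Before that, crude K562 extract at 1 mg/mL protein in PBS pH 7.4 with 1 mM MgCl2 was treated with 10 μM compound for 30 min and heated for 3 min across 48°C-58°C. Quantification used TMTpro 16plex LC-MS/MS with channel sums equalised, and values are log-two fold changes in thermal stability relative to solvent controls from duplicates.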

[1] = compound: CCCS(=O)(=O)Nc1ccc(F)c(C(=O)c2c[nH]c3ncc(Cl)cc23)c1F
Procedure, shortened: as §1

barasertib = compound: CCN(CCCOc1ccc2c(Nc3cc(CC(=O)Nc4cccc(F)c4)[nH]n3)ncnc2c1)CCOP(=O)(O)O [barasertib]
Procedure, shortened: as §1

[2] = compound: CC[C@@H]1C(=O)N(C)c2cnc(Nc3ccc(C(=O)NC4CCN(C)CC4)cc3OC)nc2N1C1CCCC1
Procedure, shortened: as §1

volasertib = compound: CC[C@@H]1C(=O)N(C)c2cnc(Nc3ccc(C(=O)N[C@H]4CC[C@H](N5CCN(CC6CC6)CC5)CC4)cc3OC)nc2N1C(C)C [volasertib]
Procedure, shortened: as §1

[3] = compound: CCn1cc(-c2ccnc3[nH]c(-c4cccc(CN(C)C)c4)cc23)c(-c2ccc(NC(=O)N(C)C)cc2)n1
Procedure, shortened: as §1

[4] = compound: CN1CCC(CNc2ccc3ncc(-c4cccc(OC(F)(F)F)c4)n3n2)CC1
Procedure, shortened: as §1

saracatinib = compound: CN1CCN(CCOc2cc(OC3CCOCC3)c3c(Nc4c(Cl)ccc5c4OCO5)ncnc3c2)CC1 [saracatinib]
Procedure, shortened: as §1

sotrastaurin = compound: CN1CCN(c2nc(C3=C(c4c[nH]c5ccccc45)C(=O)NC3=O)c3ccccc3n2)CC1 [sotrastaurin]
Procedure, shortened: as §1

alvocidib = compound: CN1CC[C@H](c2c(O)cc(O)c3c(=O)cc(-c4ccccc4Cl)oc23)[C@H](O)C1 [alvocidib]
Procedure, shortened: as §1

[5] = compound: CNC(=O)C1=CC=CC=C1NC2=NC(=NC=C2Cl)NC3=C(C=C(C=C3)N4CCOCC4)OC
Procedure, shortened: as §1

defactinib = compound: CNC(=O)c1ccc(Nc2ncc(C(F)(F)F)c(NCc3nccnc3N(C)S(C)(=O)=O)n2)cc1 [defactinib]
Procedure, shortened: as §1

[6] = compound: CNc1nc(-c2ccc3c(N)n[nH]c3c2)cc(N2C[C@@H](C(=O)NC3CCCCC3)CC[C@H]2C)n1
Procedure, shortened: as §1

encorafenib = compound: COC(=O)N[C@@H](C)CNc1nccc(-c2cn(C(C)C)nc2-c2cc(Cl)cc(NS(C)(=O)=O)c2F)n1 [encorafenib]
Procedure, shortened: as §1

[7] = compound: COC(=O)[C@H](CCSC)NC(=O)C1=C(C=C(C=C1)NC[C@H](CS)N)C2=CC=CC=C2
Procedure, shortened: as §1

[8] = compound: COc1cc2nc(-c3cc(F)ccc3O)nc(N[C@@H]3CNC[C@H]3C(C)(C)O)c2cc1OC
Procedure, shortened: as §1

[9] = compound: CCn1c(C(=O)N(C2CC2)C2CC2)cc2c3c(ncn3C)c(Nc3cc(C)n(C)n3)nc21
Procedure, shortened: as §1

Tubastatin A = compound: CN1CCc2c(c3ccccc3n2Cc2ccc(C(=O)NO)cc2)C1 [Tubastatin A]
Procedure, shortened: as §1

alisertib = compound: COc1cc(Nc2ncc3c(n2)-c2ccc(Cl)cc2C(c2c(F)cccc2OC)=NC3)ccc1C(=O)O [alisertib]
Procedure, shortened: as §1

gefitinib = compound: COc1cc2ncnc(Nc3ccc(F)c(Cl)c3)c2cc1OCCCN1CCOCC1 [gefitinib]
Procedure, shortened: as §1

Measured: log2 fold change

TNIK (UniProt C9J338)
inactive: vemurafenib 0.151 | [1] 0.064 | barasertib 0.028 | [2] 0.171 | volasertib -0.011 | [3] -0.51 | [4] 0.341 | saracatinib 0.033 | sotrastaurin -0.026 | alvocidib -0.155 | [5] -0.211 | defactinib -0.014 | [6] 0.306 | encorafenib -0.012 | [7] 0.005 | [8] 0.076

TUBAL3 (UniProt A6NHL2)
inactive: vemurafenib 0.084 | [1] -0.024 | barasertib -0.011 | [2] -0.122 | volasertib 0.041 | [9] -0.196 | [3] -0.413 | [4] 0.284 | saracatinib 0.001 | alvocidib -0.276 | Tubastatin A 0.109 | [5] -0.179 | defactinib -0.093 | [6] 0.039 | encorafenib 0.03 | [7] 0.032 | alisertib 0.135 | [8] 0.088 | gefitinib -0.057

TBK1 (UniProt Q9UHD2)
UniProt Q9UHD2, sequence (Q9UHD2 whole entry, looked up): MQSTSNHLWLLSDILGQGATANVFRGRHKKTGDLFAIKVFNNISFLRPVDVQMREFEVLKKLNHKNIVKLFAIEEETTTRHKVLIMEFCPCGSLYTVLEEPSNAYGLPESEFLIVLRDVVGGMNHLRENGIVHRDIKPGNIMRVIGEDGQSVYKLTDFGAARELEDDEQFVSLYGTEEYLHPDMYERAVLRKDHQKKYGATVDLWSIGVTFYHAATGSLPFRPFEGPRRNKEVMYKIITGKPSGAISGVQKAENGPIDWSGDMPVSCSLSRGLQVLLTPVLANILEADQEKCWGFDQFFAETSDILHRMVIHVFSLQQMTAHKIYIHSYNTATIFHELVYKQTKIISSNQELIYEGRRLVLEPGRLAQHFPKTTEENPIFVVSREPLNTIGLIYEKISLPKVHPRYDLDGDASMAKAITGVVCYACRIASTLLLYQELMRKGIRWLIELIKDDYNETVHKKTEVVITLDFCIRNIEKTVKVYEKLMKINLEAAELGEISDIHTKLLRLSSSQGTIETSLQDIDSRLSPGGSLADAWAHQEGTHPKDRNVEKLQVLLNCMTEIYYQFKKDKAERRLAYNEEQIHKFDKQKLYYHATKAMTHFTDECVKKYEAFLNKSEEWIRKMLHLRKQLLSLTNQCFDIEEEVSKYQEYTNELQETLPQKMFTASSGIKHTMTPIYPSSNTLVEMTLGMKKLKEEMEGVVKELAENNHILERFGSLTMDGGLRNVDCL
inactive: vemurafenib 0.008 | [1] 0.002 | barasertib -0.03 | [2] -0.058 | volasertib -0.064 | [9] -0.021 | [3] 0.216 | [4] 0.079 | saracatinib -0.029 | sotrastaurin -0.045 | Tubastatin A -0.16 | defactinib 0.328 | [6] -0.035 | encorafenib 0.014 | [7] -0.293 | alisertib 0.039 | [8] -0.007 | gefitinib -0.032
active: [5] 0.528

UBN1 (UniProt Q9NPG3)
UniProt Q9NPG3, sequence (Q9NPG3 whole entry, looked up): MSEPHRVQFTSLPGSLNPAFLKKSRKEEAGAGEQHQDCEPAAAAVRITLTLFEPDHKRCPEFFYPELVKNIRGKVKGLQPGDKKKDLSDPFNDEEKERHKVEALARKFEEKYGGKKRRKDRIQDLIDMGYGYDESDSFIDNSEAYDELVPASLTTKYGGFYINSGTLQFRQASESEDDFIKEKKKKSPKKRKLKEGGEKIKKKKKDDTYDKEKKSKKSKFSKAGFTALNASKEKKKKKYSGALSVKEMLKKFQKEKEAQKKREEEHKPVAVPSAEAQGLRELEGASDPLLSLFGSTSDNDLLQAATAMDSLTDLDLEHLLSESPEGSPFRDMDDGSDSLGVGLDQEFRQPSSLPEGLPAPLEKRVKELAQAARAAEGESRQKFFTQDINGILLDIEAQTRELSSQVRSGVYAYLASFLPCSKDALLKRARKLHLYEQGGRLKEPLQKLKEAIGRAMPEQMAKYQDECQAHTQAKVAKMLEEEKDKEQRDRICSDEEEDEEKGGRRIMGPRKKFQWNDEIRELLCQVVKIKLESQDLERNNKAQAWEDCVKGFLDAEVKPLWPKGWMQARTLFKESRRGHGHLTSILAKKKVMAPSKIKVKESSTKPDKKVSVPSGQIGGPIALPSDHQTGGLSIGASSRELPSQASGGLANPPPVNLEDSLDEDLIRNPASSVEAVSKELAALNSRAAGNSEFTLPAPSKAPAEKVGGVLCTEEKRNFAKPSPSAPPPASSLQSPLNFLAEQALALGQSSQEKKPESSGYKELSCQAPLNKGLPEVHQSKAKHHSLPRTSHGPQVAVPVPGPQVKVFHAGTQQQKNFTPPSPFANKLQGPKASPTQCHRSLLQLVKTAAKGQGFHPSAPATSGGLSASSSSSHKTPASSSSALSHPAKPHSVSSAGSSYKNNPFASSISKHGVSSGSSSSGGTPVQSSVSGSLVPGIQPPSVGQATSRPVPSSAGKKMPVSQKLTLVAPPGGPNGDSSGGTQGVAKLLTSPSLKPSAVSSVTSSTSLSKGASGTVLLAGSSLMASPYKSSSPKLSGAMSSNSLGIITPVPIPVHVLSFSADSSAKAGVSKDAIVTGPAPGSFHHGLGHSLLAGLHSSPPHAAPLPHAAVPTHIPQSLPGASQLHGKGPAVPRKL
inactive: vemurafenib -0.053 | [1] -0.069 | [2] 0.1 | volasertib 0.005 | [3] -0.127 | [4] 0.057 | saracatinib 0.04 | sotrastaurin 0.133 | alvocidib -0.176 | defactinib -0.044 | [6] -0.076 | encorafenib 0.059 | [7] 0.088 | [8] 0.09

UBAP2L (UniProt F8W726)
inactive: vemurafenib 0.094 | [1] -0.031 | volasertib -0.018 | sotrastaurin -0.052 | defactinib 0.06 | [8] 0.093

TFAP4 (UniProt Q01664)
UniProt Q01664, sequence (Q01664 whole entry, looked up): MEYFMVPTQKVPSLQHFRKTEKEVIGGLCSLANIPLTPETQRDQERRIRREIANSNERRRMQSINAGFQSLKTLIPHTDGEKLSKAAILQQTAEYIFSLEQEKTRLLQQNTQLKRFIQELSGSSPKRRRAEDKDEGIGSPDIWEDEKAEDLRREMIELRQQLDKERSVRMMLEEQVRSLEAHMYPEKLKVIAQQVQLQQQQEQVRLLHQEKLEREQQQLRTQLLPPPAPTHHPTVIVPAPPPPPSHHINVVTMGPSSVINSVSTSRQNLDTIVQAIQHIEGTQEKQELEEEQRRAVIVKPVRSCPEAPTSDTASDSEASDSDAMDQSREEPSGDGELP
inactive: vemurafenib 0.105 | [1] 0.021 | barasertib 0.072 | [2] 0.131 | volasertib -0.112 | [9] 0.129 | [3] 0.597 | [4] -0.189 | sotrastaurin 0.007 | alvocidib -0.037 | Tubastatin A 0.135 | [5] 0.133 | defactinib -0.066 | encorafenib 0.156 | [7] -0.108 | alisertib -0.106 | [8] -0.097 | gefitinib -0.096

UBXN10 (UniProt Q96LJ8)
UniProt Q96LJ8, sequence (Q96LJ8 whole entry, looked up): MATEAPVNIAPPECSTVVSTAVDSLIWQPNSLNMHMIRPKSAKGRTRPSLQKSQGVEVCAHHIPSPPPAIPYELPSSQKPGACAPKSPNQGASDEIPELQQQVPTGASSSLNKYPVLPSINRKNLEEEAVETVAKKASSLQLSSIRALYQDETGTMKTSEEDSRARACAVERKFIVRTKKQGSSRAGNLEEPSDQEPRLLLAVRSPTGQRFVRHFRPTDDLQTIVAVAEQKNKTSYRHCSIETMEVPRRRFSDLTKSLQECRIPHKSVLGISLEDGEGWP
inactive: vemurafenib 0.008 | [1] -0.089 | barasertib -0.133 | [2] 0.095 | volasertib 0.074 | [9] 0.01 | [3] -0.082 | [4] 0.021 | saracatinib -0.016 | sotrastaurin -0.012 | alvocidib -0.036 | Tubastatin A -0.02 | [5] 0.051 | defactinib 0.026 | [6] 0.019 | encorafenib 0.045 | [7] -0.116 | [8] -0.006

UBIAD1 (UniProt Q9Y5Z9)
inactive: vemurafenib -0.004 | [1] 0.043 | [2] 0.005 | volasertib 0.046 | [9] -0.083 | [3] 0.045 | [4] -0.335 | saracatinib -0.036 | sotrastaurin -0.079 | alvocidib -0.016 | Tubastatin A 0.025 | [5] 0.008 | defactinib 0.031 | [6] 0.157 | encorafenib 0.067 | [7] -0.102 | alisertib 0.112 | [8] -0.061 | gefitinib -0.048

UCHL5 (UniProt Q5LJA9)
inactive: vemurafenib -0.021 | [1] -0.061 | barasertib -0.01 | [2] -0.103 | volasertib 0.03 | [9] -0.108 | [3] 0.019 | [4] 0 | saracatinib 0.023 | sotrastaurin 0.007 | alvocidib 0.049 | Tubastatin A -0.153 | [5] 0.005 | defactinib 0.015 | [6] -0.156 | encorafenib 0.007 | [7] 0.091 | [8] -0.011

TSPAN3 (UniProt O60637)
active: [3] 0.663
inactive: vemurafenib -0.075 | [1] -0.052 | [2] 0.01 | volasertib 0.073 | [9] -0.222 | [4] -0.3 | saracatinib -0.038 | alvocidib 0.193 | Tubastatin A -0.081 | [5] 0.027 | defactinib 0.096 | [6] 0.091 | encorafenib -0.015 | [7] 0.026 | alisertib -0.231 | [8] 0.042 | gefitinib 0.049

THAP9 (UniProt Q9H5L6)
inactive: vemurafenib 0.199 | [1] 0.07 | barasertib 0.117 | [2] 0.309 | volasertib 0.088 | [9] -0.401 | [4] 0.151 | saracatinib 0 | sotrastaurin 0.076 | alvocidib -0.249 | Tubastatin A 0.053 | defactinib -0.067 | [6] 0.476 | encorafenib -0.009 | [7] 0.085 | [8] 0.179
active: [3] -0.66

TMEM177 (UniProt Q53S58)
UniProt Q53S58, sequence (Q53S58 whole entry, looked up): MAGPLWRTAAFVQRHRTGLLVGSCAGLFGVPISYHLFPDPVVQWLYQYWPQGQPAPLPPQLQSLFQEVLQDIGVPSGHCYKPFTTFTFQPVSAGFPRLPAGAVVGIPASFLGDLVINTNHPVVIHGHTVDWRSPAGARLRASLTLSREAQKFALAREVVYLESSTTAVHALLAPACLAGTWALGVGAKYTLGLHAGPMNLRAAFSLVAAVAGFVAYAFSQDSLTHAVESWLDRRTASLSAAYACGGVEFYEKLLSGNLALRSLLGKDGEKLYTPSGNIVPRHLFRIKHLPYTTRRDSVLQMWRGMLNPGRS
inactive: vemurafenib -0.057 | [1] 0.011 | barasertib 0.063 | [2] -0.005 | volasertib -0.076 | [9] 0.078 | [3] 0.056 | [4] -0.161 | sotrastaurin -0.017 | alvocidib 0.042 | Tubastatin A 0.05 | [5] 0.075 | defactinib -0.009 | encorafenib 0.019 | [7] 0.153 | [8] 0.002

TUBB6 (UniProt K7ES63)
inactive: vemurafenib 0.072 | [1] -0.027 | barasertib -0.012 | [2] -0.096 | volasertib -0.064 | [9] 0.018 | [3] -0.06 | [4] 0.23 | sotrastaurin 0.036 | alvocidib -0.11 | Tubastatin A -0.021 | [5] 0.111 | defactinib -0.018 | encorafenib 0.024 | [7] 0.125 | alisertib 0.055 | [8] -0.051 | gefitinib 0.165

TCF4 (UniProt P15884)
UniProt P15884, sequence (P15884 whole entry, looked up): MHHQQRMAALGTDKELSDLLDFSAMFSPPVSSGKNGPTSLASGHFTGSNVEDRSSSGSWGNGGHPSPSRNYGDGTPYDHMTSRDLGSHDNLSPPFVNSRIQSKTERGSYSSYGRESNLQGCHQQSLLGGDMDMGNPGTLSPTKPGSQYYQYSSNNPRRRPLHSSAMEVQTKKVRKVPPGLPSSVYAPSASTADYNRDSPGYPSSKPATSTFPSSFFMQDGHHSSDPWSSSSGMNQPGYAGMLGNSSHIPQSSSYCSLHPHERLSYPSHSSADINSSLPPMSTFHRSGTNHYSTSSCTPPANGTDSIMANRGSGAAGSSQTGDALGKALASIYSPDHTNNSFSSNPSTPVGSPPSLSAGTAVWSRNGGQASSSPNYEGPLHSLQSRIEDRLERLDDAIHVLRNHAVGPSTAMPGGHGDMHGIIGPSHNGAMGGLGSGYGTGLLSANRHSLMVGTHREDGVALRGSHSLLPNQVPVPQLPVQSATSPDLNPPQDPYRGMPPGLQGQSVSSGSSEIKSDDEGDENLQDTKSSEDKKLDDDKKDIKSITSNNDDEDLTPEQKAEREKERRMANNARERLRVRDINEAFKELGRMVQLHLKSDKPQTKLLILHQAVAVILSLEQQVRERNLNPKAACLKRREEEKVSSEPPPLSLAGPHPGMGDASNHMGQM
inactive: [1] -0.015 | [2] -0.017 | volasertib 0.126 | [9] 0.008 | [3] -0.011 | [4] 0.03 | saracatinib 0.021 | sotrastaurin -0.017 | alvocidib 0.005 | Tubastatin A -0.282 | [6] -0.009 | encorafenib 0.17 | [7] -0.099 | alisertib 0.078 | [8] 0.212 | gefitinib 0.06

TFPT (UniProt P0C1Z6)
UniProt P0C1Z6, sequence (P0C1Z6 whole entry, looked up): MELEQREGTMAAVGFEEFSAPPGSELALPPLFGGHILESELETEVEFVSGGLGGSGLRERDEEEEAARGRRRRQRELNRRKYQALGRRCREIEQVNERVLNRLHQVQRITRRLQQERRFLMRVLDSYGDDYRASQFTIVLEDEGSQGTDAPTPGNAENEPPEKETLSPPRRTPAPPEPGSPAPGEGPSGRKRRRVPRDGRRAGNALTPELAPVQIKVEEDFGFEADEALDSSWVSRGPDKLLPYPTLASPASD
inactive: [1] -0.019 | barasertib 0.148 | volasertib 0.015 | saracatinib 0.005 | [5] -0.041 | [8] 0.027
active: [6] 0.381

TM2D3 (UniProt Q9BRN9)
UniProt Q9BRN9, sequence (Q9BRN9 whole entry, looked up): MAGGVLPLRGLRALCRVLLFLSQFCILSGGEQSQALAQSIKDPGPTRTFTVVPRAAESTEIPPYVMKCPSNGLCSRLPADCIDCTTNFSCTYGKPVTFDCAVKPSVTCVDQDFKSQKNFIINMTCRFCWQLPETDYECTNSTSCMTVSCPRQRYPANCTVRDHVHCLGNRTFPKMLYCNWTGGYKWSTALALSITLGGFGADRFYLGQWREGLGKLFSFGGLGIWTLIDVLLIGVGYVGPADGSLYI
active: [3] -0.934
inactive: barasertib -0.105 | [2] -0.079 | [9] 0.199 | [4] 0.444 | alvocidib -0.291 | Tubastatin A -0.125 | [5] 0.008 | encorafenib -0.116 | [7] -0.116

TUBB4A (UniProt P04350)
UniProt P04350, sequence (P04350 whole entry, looked up): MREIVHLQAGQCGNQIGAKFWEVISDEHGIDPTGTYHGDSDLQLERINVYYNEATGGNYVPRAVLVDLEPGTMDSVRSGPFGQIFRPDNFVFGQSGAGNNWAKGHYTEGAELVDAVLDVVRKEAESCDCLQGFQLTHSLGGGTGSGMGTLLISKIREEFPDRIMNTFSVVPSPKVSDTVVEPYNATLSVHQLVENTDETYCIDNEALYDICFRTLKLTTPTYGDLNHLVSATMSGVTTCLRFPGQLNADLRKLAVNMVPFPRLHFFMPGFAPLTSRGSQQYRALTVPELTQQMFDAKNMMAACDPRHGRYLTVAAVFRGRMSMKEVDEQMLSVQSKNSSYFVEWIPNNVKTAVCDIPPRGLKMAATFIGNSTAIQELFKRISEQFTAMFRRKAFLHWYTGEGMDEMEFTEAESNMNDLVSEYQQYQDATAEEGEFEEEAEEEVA
inactive: [1] 0.036 | barasertib -0.006 | [2] 0.045 | volasertib 0.104 | [9] 0.02 | [3] -0.09 | [4] 0 | saracatinib -0.033 | sotrastaurin -0.007 | alvocidib -0.006 | Tubastatin A -0.113 | [5] -0.029 | [6] 0.051 | encorafenib -0.027 | [7] 0.112 | alisertib 0.021 | [8] -0.002 | gefitinib 0.101

TUBA4A (UniProt C9JQ00)
inactive: barasertib 0.267 | [3] 0 | [4] -0.045 | alvocidib 0.074

TMSB4X (UniProt P62328)
UniProt P62328, sequence (P62328 whole entry, looked up): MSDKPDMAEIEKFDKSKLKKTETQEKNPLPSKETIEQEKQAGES
inactive: [1] -0.068 | barasertib 0.056 | [2] 0.084 | volasertib 0.104 | [9] -0.187 | [3] -0.191 | [4] 0.371 | sotrastaurin 0.205 | alvocidib 0.401 | Tubastatin A 0.102 | [5] -0.045 | encorafenib 0.043 | [7] -0.055 | alisertib -0.143 | [8] 0.063 | gefitinib -0.001

TEDC1 (UniProt Q86SX3)
UniProt Q86SX3, sequence (Q86SX3 whole entry, looked up): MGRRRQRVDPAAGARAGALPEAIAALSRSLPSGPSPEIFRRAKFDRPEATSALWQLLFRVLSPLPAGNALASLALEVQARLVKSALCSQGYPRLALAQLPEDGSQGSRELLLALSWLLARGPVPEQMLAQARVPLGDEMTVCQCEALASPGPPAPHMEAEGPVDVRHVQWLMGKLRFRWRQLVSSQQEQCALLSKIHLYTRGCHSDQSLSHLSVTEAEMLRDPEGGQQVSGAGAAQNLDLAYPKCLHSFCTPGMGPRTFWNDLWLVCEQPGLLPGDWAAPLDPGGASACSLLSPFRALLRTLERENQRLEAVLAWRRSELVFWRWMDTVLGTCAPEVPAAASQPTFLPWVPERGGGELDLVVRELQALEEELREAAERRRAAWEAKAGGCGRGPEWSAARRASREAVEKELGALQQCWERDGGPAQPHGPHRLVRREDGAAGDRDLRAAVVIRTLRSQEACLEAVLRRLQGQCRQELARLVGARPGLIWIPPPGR
inactive: [1] 0.103 | [2] 0.106 | volasertib -0.041 | [9] 0.019 | saracatinib -0.02 | sotrastaurin -0.037 | Tubastatin A -0.254 | [5] 0.038 | [6] 0.051 | encorafenib 0.094 | [7] 0.047 | alisertib -0.019 | [8] -0.008 | gefitinib 0.047

TJP1 (UniProt H0Y3R8)
inactive: [3] 0.048 | [4] -0.16 | alvocidib 0.079
